Experiment [1] deals with Estrogen receptor (Homo sapiens) (UniProt P03372). The experiment in a line: OT_ER_ERaERa_1440: Odyssey Thera (OT) 24-hour HEK293T Protein-Complementation Assay for Estrogen Receptor-alpha/-alpha Homodimer (AID 2283349).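 Note: hits raise fluorescence above DMSO for agonists and antagonists alike.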 The method, boiled down:
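HEK293T, stable ERα LBD (aa 310-547) homodimer PCA; 24 h compound exposure; mean fluorescence intensity (nuclear for agonists, nuclear plus cytoplasmic for antagonists) vs vehicle; positive fitting direction, DMSO baseline.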

Experiment [2] has the same target. The experiment in a line: OT_ER_ERaERa_0480: Odyssey Thera (OT) 8-hour HEK293T Protein-Complementation Assay for Estrogen Receptor-alpha/-alpha Homodimer (AID 2283351).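 Note: rise in fluorescence from reassembled reporter fragments on ERα LBD homodimer in nucleus or whole cell.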 In outline:
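Measures ERα LBD (aa 310-547) homodimer complementation in stably transfected HEK293T at 8 h post-dose, with fluorescence intensity quantified on a laser scanning cytometer relative to DMSO controls.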

The target of experiment [3] is T1, Estrogen receptor (Homo sapiens) + Estrogen receptor beta (Homo sapiens) (UniProt P03372+Q92731). Description: OT_ER_ERaERb_0480: Odyssey Thera (OT) 8-hour HEK293T Protein-Complementation Assay for Estrogen Receptor-alpha/-beta Heterodimer (AID 2283352). The method, boiled down:
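HEK293T protein-fragment complementation assay of ER-alpha/ER-beta LBD heterodimerisation, read 8 h after dosing. Mean nuclear/cytoplasmic fluorescence intensity measured by laser scanning cytometry; gain of signal fitted relative to DMSO.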

In experiment [4] the target is T1, Estrogen receptor (Homo sapiens) + Estrogen receptor beta (Homo sapiens). Description: OT_ER_ERaERb_1440: Odyssey Thera (OT) 24-hour HEK293T Protein-Complementation Assay for Estrogen Receptor-alpha/-beta Homodimer (AID 2283356).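 Note: heteromer of ER alpha and ER beta binding domains; hits raise reporter fluorescence and both agonists and antagonists give an increase.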 In outline:
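HEK293T stably expressing a PCA of ER alpha LBD (aa 310-547) and ER beta LBD (aa 263-489). After 24 h compound exposure, mean fluorescence intensity in nucleus (agonists) or nucleus and cytoplasm (antagonists) measured by laser scanning cytometry versus vehicle.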

The target in experiment [5] is Estrogen receptor beta (Homo sapiens) (UniProt Q92731). Description: OT_ER_ERbERb_0480: Odyssey Thera (OT) 8-hour HEK293T Protein-Complementation Assay for Estrogen Receptor-beta/-beta Homodimer (AID 2283357).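 Note: active means signal gain over DMSO baseline.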 In outline:
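ER-beta LBD homodimer PCA stably expressed in HEK293T; 8 h compound exposure, then formaldehyde fixation and Draq5 staining. Gain in nuclear/cytoplasmic fluorescence intensity versus DMSO vehicle, read on laser scanning cytometer.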

Experiment [6] shares this target. Description: OT_ER_ERbERb_1440: Odyssey Thera (OT) 24-hour HEK293T Protein-Complementation Assay for Estrogen Receptor-beta/-beta Homodimer (AID 2283380).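 Note: scored as signal increase over DMSO baseline for both agonists and antagonists.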 In outline: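 Fluorescence increase, nuclear for agonists or whole-cell for antagonists, relative to DMSO vehicle, quantified by laser scanning cytometer after fixation and Draq5 staining. Readout from 24 h treatment of HEK293T cells carrying complementation-paired ER beta LBD (aa 310-547).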

For experiment [7], the target named is Estrogen receptor (Homo sapiens) (UniProt P03372). The experiment in a line: OT_ERa_GFPERaERE_0480: Odyssey Thera (OT) 8-hour HeLa Transcription Induction Assay for Estrogen Receptor (AID 2283381; active = hit-call score of the fitted dose curve at least 0.9, where 1 is the maximum; inactive = score below 0.9). In outline: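 An 8 h HeLa transcription-induction format with a GFP reporter under ERE control, read by fluorescence microscopy; single endpoint fitted positively with DMSO as baseline.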

The target is the same in experiment [8]. Description: OT_ERa_GFPERaERE_0120: Odyssey Thera (OT) 2-hour HeLa Transcription Induction Assay for Estrogen Receptor (AID 2283382). The method, boiled down:
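Two-hour compound treatment of HeLa cells preceded microscopy imaging of an inducible fluorescent reporter. Image-based quantification gave one endpoint, analysed for signal increase relative to DMSO controls.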

For experiment [9], the target named is Retinoic acid receptor RXR-alpha (Homo sapiens) (UniProt P19793). Description: OT_NURR1_NURR1RXRa_0480: Odyssey Thera (OT) 8-hour HEK293T Protein Complementation Assay for Nurr1/retinoid X receptor (RXR) (AID 2283385). In outline: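 Gain in fluorescent complementation signal over DMSO, measured 8 hours after chemical dosing of human kidney HEK293T cells, indicated enhanced Nurr1–RXRα association.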

Experiment [10] shares this target. The experiment in a line: OT_NURR1_NURR1RXRa_1440: Odyssey Thera (OT) 24-hour HEK293T Protein Complementation Assay for Nurr1/retinoid X receptor (RXR) (AID 2283386). In outline:
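Cell-based binding reporter: HEK293T cells, 24 h exposure, fluorescence-detected fragment complementation, DMSO as baseline.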

The target of experiment [11] is Peroxisome proliferator-activated receptor gamma (Homo sapiens) (UniProt P37231). The experiment in a line: OT_PPARg_PPARgSRC1_1440: Odyssey Thera (OT) 24-hour Protein-Complementation Assay for Peroxisome Proliferator-activated Receptor Gamma/ SRC-1 Co-activator (AID 2283388). The method, boiled down: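 HEK293T transiently transfected with PPARg/SRC-1 split-Venus YFP fusions 48 h before dosing, then treated 24 h at 37C. Fixed cells imaged; nuclear/cytoplasmic 488 nm fluorescence ratio, gain of signal versus DMSO.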

Read-out in experiment [12]: Fatty acid synthase (Homo sapiens) (UniProt P49327)
Description: LTEA_HepaRG_FASN: Life Technologies and Expression Analysis (LTEA) Assay for Fatty Acid Synthase (FASN) using HepaRG (AID 2283448; active = hit-call score of the fitted dose curve at least 0.9, where 1 is the maximum; inactive = score below 0.9). The following applies: mRNA level, 48 h; actives raise or lower the signal. The method, boiled down: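 In human HepaRG cultures, 48 h chemical exposure (up to 100 uM, 0.5% DMSO) preceded TaqMan qRT-PCR of FASN.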

Read-out in experiment [13]: Cyclin D2 (CCND2), CCND2 (gene 894)
The experiment in a line: LTEA_HepaRG_CCND2: Life Technologies and Expression Analysis (LTEA) Assay for Cyclin D2 (CCND2) using HepaRG (AID 2283449; active = hit-call score of the fitted dose curve at least 0.9, where 1 is the maximum; inactive = score below 0.9). The following applies: mRNA level, 48 h; actives raise or lower the signal. In outline: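 CCND2 transcript levels, quantified by qRT-PCR and normalised to three housekeeping genes, were fitted bidirectionally against 0.5% DMSO. HepaRG cultures were dosed 48 h in duplicate with an 8-point half-log series up to 100 uM.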

Read-out in experiment [14]: Cyclin Dependent Kinase Inhibitor 1A (CDKN1A), CDKN1A (gene 1026)
Description: LTEA_HepaRG_CDKN1A: Life Technologies and Expression Analysis (LTEA) Assay for Cyclin Dependent Kinase Inhibitor 1A (CDKN1A) using HepaRG (AID 2283450; active = hit-call score of the fitted dose curve at least 0.9, where 1 is the maximum; inactive = score below 0.9). The settings on record: mRNA level, 48 h; actives raise or lower the signal. In outline:
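Differentiated HepaRG cells in serum-free induction medium, exposed 48 h in duplicate to eight half-log concentrations up to 100 uM in 0.5% DMSO. mRNA measured by TaqMan qRT-PCR, normalized to ACTB, GAPDH, POLR2A; bidirectional fit versus DMSO.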

Read-out in experiment [15]: Cyclin D1 (CCND1), CCND1 (gene 595)
Description: LTEA_HepaRG_CCND1: Life Technologies and Expression Analysis (LTEA) Assay for Cyclin D1 (CCND1) using HepaRG (AID 2283451; active = hit-call score of the fitted dose curve at least 0.9, where 1 is the maximum; inactive = score below 0.9). The settings on record: mRNA level, 48 h; actives raise or lower the signal. The method, boiled down: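 Differentiated HepaRG cells exposed 48 h in serum-free induction medium to eight half-log concentrations from 100 uM top, 0.5% DMSO, duplicates. CCND1 mRNA measured by Fluidigm TaqMan qRT-PCR, normalised to ACTB, GAPDH, POLR2A; bidirectional fit.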

Read-out in experiment [16]: catalase (CAT), CAT (gene 847)
Description: LTEA_HepaRG_CAT: Life Technologies and Expression Analysis (LTEA) Assay for catalase (CAT) using HepaRG (AID 2283452; active = hit-call score of the fitted dose curve at least 0.9, where 1 is the maximum; inactive = score below 0.9). The settings on record: mRNA level, 48 h; actives raise or lower the signal. In outline:
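Expression of CAT was quantified by TaqMan qRT-PCR with ACTB/GAPDH/POLR2A normalization after 48 h chemical exposure of HepaRG. Eight-point half-log series, top 100 uM, in 0.5% DMSO; gain or loss fitted against vehicle.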

Read-out in experiment [17]: flavin-containing dimethylaniline monooxygenases 3 (FMO3), FMO3 (gene 2328)
The experiment in a line: LTEA_HepaRG_FMO3: Life Technologies and Expression Analysis (LTEA) Assay for flavin-containing dimethylaniline monooxygenases 3 (FMO3) using HepaRG (AID 2283453; active = hit-call score of the fitted dose curve at least 0.9, where 1 is the maximum; inactive = score below 0.9). The following applies: mRNA level, 48 h; actives raise or lower the signal. In outline: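 Eight-point concentration-response in serum-free HepaRG cultures (top 100 uM, 0.5% DMSO, 48 h). Read-out: FMO3 mRNA level normalized to three endogenous control genes, fitted bidirectionally versus vehicle.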

Read-out in experiment [18]: Cytochrome P450 (CYP1A1), CYP1A1 (gene 1543)
Description: LTEA_HepaRG_CYP1A1: Life Technologies and Expression Analysis (LTEA) Assay for Cytochrome P450 (CYP1A1) using HepaRG (AID 2283454; active = hit-call score of the fitted dose curve at least 0.9, where 1 is the maximum; inactive = score below 0.9). The settings on record: mRNA level, 48 h; actives raise or lower the signal. In outline: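 Differentiated human HepaRG cells, after 48 h plating, exposed in duplicate for 48 h in serum-free induction medium to 8 half-log concentrations up to 100 uM in 0.5% DMSO. CYP1A1 mRNA by qRT-PCR, normalized to ACTB/GAPDH/POLR2A; bidirectional fit versus DMSO.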

Inconclusive results are not listed. Calls of active or inactive are those of the source. Rule for the calls, unless noted: active = hit-call score of the fitted dose curve at least 0.9, where 1 is the maximum; inconclusive = response in the unintended direction; inactive = score below 0.9.

Retinoic acid receptor RXR-alpha (Homo sapiens), sequence (P19793 whole entry, looked up): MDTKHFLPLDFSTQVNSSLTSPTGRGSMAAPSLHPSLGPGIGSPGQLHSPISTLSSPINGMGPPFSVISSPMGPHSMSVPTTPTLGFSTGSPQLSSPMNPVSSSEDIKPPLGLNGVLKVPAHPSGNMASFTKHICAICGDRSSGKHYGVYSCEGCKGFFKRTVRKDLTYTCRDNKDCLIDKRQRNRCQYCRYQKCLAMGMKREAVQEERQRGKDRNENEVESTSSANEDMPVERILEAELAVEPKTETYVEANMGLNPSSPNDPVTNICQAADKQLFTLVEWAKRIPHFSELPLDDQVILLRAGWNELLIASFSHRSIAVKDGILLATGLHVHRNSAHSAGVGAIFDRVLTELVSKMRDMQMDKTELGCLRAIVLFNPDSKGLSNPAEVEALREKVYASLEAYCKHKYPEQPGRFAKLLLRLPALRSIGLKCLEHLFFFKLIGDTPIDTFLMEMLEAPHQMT
Estrogen receptor (Homo sapiens), sequence (P03372 whole entry, looked up, the tested form may be a part): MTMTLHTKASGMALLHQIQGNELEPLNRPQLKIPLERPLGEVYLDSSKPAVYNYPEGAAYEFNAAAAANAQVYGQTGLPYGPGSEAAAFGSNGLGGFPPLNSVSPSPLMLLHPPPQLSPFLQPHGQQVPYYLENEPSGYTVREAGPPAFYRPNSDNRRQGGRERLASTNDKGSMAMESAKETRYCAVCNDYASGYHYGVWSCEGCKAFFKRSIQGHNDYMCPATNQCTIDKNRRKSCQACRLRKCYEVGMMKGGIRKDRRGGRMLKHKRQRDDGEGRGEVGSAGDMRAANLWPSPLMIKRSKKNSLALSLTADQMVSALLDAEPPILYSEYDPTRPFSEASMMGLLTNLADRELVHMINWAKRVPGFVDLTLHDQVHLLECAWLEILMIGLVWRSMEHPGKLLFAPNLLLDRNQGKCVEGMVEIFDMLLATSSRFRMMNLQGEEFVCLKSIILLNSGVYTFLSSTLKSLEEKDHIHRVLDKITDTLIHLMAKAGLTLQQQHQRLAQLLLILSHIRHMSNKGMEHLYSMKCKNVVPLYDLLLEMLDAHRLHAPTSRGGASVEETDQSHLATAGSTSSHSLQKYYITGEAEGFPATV
Peroxisome proliferator-activated receptor gamma (Homo sapiens), sequence (P37231 whole entry, looked up, the tested form may be a part): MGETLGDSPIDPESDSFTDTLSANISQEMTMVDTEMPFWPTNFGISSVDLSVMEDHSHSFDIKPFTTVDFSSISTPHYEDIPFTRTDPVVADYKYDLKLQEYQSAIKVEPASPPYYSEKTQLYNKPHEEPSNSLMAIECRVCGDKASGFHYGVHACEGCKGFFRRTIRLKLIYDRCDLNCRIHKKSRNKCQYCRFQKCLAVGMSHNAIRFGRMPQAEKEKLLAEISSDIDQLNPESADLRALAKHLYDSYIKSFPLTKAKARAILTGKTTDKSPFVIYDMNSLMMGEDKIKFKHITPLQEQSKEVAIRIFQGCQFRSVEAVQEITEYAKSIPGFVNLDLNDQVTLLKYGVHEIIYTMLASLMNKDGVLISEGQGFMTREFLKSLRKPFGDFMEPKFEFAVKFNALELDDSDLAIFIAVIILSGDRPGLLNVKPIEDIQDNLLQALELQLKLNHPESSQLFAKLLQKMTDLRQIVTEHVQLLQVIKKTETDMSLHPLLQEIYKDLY
T1 sequence (P03372 whole entry, looked up, the tested form may be a part): as the sequence (P03372 whole entry, looked up, the tested form may be a part) above
T1 sequence (Q92731 whole entry, looked up, the tested form may be a part): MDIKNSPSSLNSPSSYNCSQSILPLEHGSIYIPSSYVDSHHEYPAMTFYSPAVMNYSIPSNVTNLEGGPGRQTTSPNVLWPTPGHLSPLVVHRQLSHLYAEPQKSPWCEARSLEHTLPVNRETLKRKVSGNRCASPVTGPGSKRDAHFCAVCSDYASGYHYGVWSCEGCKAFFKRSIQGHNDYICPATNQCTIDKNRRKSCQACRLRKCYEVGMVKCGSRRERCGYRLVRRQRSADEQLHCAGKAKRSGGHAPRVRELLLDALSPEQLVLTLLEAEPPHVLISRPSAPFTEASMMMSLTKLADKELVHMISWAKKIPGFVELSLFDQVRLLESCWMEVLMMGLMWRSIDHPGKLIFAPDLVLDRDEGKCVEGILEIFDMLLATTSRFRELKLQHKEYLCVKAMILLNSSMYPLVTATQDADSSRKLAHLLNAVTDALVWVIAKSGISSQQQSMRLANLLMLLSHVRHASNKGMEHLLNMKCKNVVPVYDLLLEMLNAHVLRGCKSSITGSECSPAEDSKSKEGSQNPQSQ
Estrogen receptor beta (Homo sapiens), sequence (Q92731 whole entry, looked up, the tested form may be a part): as above
Fatty acid synthase (Homo sapiens), sequence (P49327 whole entry, looked up): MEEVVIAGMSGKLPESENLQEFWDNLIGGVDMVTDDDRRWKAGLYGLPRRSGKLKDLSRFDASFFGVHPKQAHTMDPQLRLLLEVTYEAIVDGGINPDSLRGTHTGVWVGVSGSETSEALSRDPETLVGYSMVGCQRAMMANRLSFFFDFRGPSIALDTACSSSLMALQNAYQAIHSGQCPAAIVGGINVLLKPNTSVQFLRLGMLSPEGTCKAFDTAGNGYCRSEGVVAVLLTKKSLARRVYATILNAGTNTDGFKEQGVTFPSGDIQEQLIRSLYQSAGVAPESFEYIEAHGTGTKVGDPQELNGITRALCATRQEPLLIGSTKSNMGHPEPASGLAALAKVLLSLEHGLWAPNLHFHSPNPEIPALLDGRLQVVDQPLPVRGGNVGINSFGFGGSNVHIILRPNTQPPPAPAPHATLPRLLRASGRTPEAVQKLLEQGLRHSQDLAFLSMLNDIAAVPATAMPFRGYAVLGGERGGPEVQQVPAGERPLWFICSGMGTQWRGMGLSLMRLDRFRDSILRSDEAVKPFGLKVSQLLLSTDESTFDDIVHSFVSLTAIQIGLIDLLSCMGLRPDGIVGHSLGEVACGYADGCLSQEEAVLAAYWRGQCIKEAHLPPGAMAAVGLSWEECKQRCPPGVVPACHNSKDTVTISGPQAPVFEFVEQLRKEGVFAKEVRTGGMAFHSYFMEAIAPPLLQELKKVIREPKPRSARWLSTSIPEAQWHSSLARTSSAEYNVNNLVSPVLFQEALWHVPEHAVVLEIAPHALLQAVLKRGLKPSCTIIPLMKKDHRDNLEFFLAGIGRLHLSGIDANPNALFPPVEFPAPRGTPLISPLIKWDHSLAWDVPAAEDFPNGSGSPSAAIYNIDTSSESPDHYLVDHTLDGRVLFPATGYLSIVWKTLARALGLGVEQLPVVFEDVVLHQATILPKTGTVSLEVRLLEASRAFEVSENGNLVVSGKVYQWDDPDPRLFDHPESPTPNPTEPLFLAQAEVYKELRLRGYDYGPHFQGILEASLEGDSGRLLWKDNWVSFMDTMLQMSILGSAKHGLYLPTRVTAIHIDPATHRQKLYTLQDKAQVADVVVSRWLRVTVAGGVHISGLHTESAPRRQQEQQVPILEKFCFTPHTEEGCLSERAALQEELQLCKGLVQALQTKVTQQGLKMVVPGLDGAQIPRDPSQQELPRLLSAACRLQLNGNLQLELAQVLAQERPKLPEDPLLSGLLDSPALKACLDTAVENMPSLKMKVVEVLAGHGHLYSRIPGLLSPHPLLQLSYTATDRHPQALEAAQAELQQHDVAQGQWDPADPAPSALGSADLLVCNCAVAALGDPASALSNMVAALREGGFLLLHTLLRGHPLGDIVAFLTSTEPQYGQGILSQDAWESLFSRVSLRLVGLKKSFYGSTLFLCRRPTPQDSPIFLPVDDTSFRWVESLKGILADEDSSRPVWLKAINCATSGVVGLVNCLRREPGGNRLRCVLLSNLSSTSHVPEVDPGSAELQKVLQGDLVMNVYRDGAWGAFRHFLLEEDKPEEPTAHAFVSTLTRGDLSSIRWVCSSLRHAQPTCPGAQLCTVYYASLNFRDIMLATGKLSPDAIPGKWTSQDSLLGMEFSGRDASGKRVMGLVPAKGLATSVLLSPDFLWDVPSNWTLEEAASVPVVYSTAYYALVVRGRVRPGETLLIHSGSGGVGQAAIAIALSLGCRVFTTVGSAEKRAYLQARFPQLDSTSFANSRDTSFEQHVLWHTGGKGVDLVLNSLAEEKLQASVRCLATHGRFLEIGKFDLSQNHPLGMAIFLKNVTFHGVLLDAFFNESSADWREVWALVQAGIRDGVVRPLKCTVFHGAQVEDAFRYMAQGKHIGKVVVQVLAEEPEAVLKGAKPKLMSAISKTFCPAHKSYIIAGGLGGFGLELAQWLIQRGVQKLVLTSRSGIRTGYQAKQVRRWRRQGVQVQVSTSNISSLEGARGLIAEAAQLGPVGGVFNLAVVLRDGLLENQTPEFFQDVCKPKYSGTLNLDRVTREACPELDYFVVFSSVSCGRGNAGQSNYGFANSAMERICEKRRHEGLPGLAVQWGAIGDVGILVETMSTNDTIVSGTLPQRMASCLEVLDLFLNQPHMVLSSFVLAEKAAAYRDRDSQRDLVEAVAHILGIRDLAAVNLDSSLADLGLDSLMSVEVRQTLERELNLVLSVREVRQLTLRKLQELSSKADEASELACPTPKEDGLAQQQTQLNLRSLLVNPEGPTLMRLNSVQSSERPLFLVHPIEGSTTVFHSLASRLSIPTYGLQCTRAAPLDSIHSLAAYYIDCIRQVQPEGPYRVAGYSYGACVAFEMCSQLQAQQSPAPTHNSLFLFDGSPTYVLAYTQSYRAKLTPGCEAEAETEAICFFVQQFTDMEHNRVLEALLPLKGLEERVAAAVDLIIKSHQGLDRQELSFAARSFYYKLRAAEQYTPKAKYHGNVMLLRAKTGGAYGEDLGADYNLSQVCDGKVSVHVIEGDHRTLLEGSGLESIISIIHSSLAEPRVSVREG

The AC50 is the midpoint of the concentration-response curve, whichever way the signal moves. In the case of `c1cc[n+]2c(c1)-c1cccc[n+]1CC2`, the compound was called inactive in [1], in [2], in experiment [3], in experiment [4], in experiment [5] and in experiment [6]. Also, the compound was classed as inactive in experiment [7], in experiment [8], in experiment [9], in experiment [10], in experiment [11] and in experiment [12]. The compound was called inactive in [13], in [14], in experiment [15], in experiment [16] and in experiment [17]. For the same compound, the AC50 in [18] is 22.4 µM (active).

The values are drawn from PubChem BioAssay (EPA / NIEHS).
